A selection: hits, their analogues and other compounds. The true share with any hit is near 2.8%.
zVAD death inh: L929 zVAD cell death inhibition. 0.38% of 220,000 active. L929 zVAD necroptosis rescue, ATP luminescence, 24 h; with zVAD 60 µM. viability rescue, % at 10 µM;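 active = activation, scaled between plate controls, above about 75%, limit read from the data; inactive = activation under that limit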
Mcl1-Bid inh: disrupts binding of human Mcl-1 to Bid peptide. Q07820. TR-FRET Mcl-1/Bid-Dy647 peptide binding, 1536-well. inhibition, % at 21.7 µM. 0.97% of 220,000 active;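 active = compounds that cut the binding signal by more than half at the single screening dose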;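 note: His-tagged Mcl-1 with europium anti-His antibody binding Bid BH3 peptide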
Target sequence (Q07820 whole entry, looked up): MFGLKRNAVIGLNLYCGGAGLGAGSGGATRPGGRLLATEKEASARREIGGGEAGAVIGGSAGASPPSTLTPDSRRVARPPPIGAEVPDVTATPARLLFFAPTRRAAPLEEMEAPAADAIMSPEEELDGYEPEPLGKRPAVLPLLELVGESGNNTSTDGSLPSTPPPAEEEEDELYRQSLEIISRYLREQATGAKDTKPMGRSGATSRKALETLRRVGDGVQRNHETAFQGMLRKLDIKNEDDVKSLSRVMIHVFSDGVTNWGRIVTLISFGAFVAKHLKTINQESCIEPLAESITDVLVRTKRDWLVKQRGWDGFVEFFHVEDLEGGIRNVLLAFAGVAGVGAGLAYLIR
Mcl1 Noxa PPI: disrupts binding of human Mcl-1 to Noxa peptide. Q07820. TR-FRET Mcl-1/Noxa peptide binding, 2 h. inhibition, % at 21.7 µM. 1.5% of 220,000 active. AID 1022;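 active = compounds that cut the protein-peptide binding signal by more than 50% relative to plate controls in a single-dose test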;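 note: His-tagged Mcl-1 with rhodamine Noxa BH3 peptide and terbium anti-His antibody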
Mcl-1 Bim block: disrupts Bim peptide binding to human Mcl-1; AID 1009; inhibition, % at 10 µM; Bead-based flow cytometry, Bim peptide-Mcl-1 binding; 0.1% of 190,000 active; in the data active = inhibition above about 40%
Calpain2 inh: calpain II (pig) inhibition. purified calpain II, fluorogenic peptide substrate, 30 min. inhibition, % at 16 µM. 0.37% of 220,000 active;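 active = inhibition above about 50%, limit read from the data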
TNF death inh: inhibitors of TNF-alpha induced necroptosis in Jurkat FADD-/- cells; Jurkat FADD-/- TNF necroptosis rescue, ATP luminescence, 24 h; 0 = TNF only, 100 = no-TNF cells; activation (protection from cell death), % at 10 µM; 0.068% of 220,000 active; AID 463075;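 active = activation, meaning protection from cell death, of at least 50% relative to plate controls; inactive = activation below 50%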;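 note: necroptosis triggered by 40 ng/mL TNF-alpha added together with compound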
Hits are given with their value; i = inactive; nt = no result shown.

SMILES | zVAD death inh | Mcl1-Bid inh | Mcl1 Noxa PPI | Mcl-1 Bim block | Calpain2 inh | TNF death inh
Cc1ccc(-n2[nH]c(=O)c3cccnc32)cc1 | i | i | 64.6 | i | i | i
COc1ccc2ccccc2c1/C=N/NC(=O)c1sc(N)c(C#N)c1C | i | i | i | i | i | i
COc1cccc2c3c(c(=O)[nH]c12)CCC(C)(C)O3 | i | i | i | i | i | i
COc1ccc(C(=O)n2nc(C)c(Br)c2C)cc1 | i | i | 84.8 | i | i | i
CC(=O)CCc1c(C)c2cccc(C)c2[nH]c1=O | i | i | i | i | i | i
CN(c1ccccc1)S(=O)(=O)c1ccc(C(=O)OCC(=O)N2CCOCC2)cc1 | i | i | i | i | i | i
O=[N+]([O-])c1ccccc1NC(=S)N/N=C/c1ccc(O)c(O)c1 | i | i | 55 | i | i | i
CC#C[C@]1(O)CC[C@H]2[C@@H]3CCC4=CC(=O)CCC4=C3[C@@H](c3ccc(N(C)C)cc3)C[C@@]21C | i | i | 67 | i | i | i
COc1ccc(CNc2oc(COc3ccc(Cl)cc3)nc2C#N)cc1 | i | i | i | i | 54 | i
COc1ccccc1OC(=O)c1cc(Cl)nc2ccccc12 | i | i | nt | i | i | i
COc1ccc2nc(Nc3sc4c(c3C(N)=O)CCCC4)sc2c1 | i | i | 100 | i | i | i
O=C(CCCN1C(=O)/C(=C\c2cccc(Br)c2)SC1=S)Nc1cccnc1 | i | 59.4 | i | i | i | i
O=C(/C=C/c1ccc(O)cc1)c1ccc(O)cc1O | i | i | i | i | i | i
C=CCN1C(=O)/C(=C/c2ccsc2)SC1=S | i | i | i | 64.0 | i | i
Cc1ccc(C)n1-c1ccc(C(=O)N/N=C/c2ccncc2)cc1 | i | i | i | i | i | i
CSc1nc2ccc3nc(NC(=O)c4ccccc4)sc3c2s1 | i | 55 | i | i | i | i
O=C1/C(=C\c2ccc(O)cc2)SC(=S)N1/N=C/c1ccc(O)cc1 | i | i | 79 | nt | i | i
COc1ccc(CN(C)CC(=O)NC(C)c2ccccc2)c(OC)c1 (centres undefined) | i | 56.3 | i | i | i | i
c1ccc(CN2CCN(c3nc(N4CCOCC4)c4ccccc4n3)CC2)cc1 | i | nt | nt | nt | nt | i
Cc1ccccc1OCC(=O)Nc1ccc2c(c1)n(C)c(=O)n2C | i | i | i | i | i | i
Oc1ccc(Nc2nc3ccccc3nc2Nc2ccc(O)cc2)cc1 | i | i | 82.2 | i | i | i
CC(=O)NS(=O)(=O)c1ccc2sc(C)nc2c1 | i | i | i | nt | i | i
O=CNC1CCCc2c1[nH]c1ccc(Cl)cc21 (centres undefined) | i | i | i | i | i | i
CCCCOc1ccc(/C=C/C(=O)NC2=Nc3ccccc3NC(C)=C2C(=O)OCC)cc1OC | i | i | i | i | i | i
Cc1cccc(/C=C/c2nc3ccccc3c(=O)[nH]2)c1 | i | i | i | i | i | i
SMILES | zVAD death inh | Mcl1-Bid inh | Mcl1 Noxa PPI | Mcl-1 Bim block | Calpain2 inh | TNF death inh
O=C(CCC(=O)c1ccccc1)NCc1ccccc1 | i | i | i | nt | i | i
CCOc1ccc(-n2c(=S)sc3c(=O)[nH]c(SCC(=O)C(C)(C)C)nc32)cc1 | i | i | i | i | i | i
CCCCC(c1nnnn1C1CCCC1)N1CCN(C2CCCC2)CC1 (centres undefined) | i | i | i | i | i | i
c1ccc2c(N3CCOCC3)nc(N3CCOCC3)nc2c1 | i | 66.0 | 51.5 | i | i | i
COc1cccc2c(=S)c(CCC(C)=O)c(C)[nH]c12 | i | i | 99.8 | i | i | i
O=C(CN1C(=O)c2ccccc2C1=O)N1CCN=C1c1ccccc1 | i | i | i | nt | i | i
CCNc1nc(NCC)nc(C(=O)Nc2ccccc2)n1 | i | i | 65 | i | i | i
O=C(NNc1cccc(Cl)c1)c1cccnc1Oc1ccccc1 | i | i | i | nt | i | i
CC(=O)Nc1ccc(-c2csc(N/N=C\c3ccncc3)n2)cc1 | i | i | 51 | nt | i | i
COc1cc(/C=C2\SC(=Nc3ccc(O)cc3)NC2=O)cc(OC)c1OC | i | i | i | nt | i | i
CCCOC(=O)Nc1cc(OC)ccc1[N+](=O)[O-] | i | i | i | i | 63.1 | i
O=C(COc1ccc2c(c1)CCC2)N1CCc2ccccc21 | i | 90.1 | i | i | i | i
O=C(CSc1nnc2ccccn12)Nc1cccc(S(=O)(=O)N2CCOCC2)c1 | i | i | i | i | i | i
COc1ccc(C(=O)NCCSc2ccccc2)cc1OC | i | i | i | i | i | i
c1ccc(Nc2cccc(Nc3ccccc3)n2)cc1 | i | i | 72 | i | i | i
Cn1c(CCNC(=O)c2ccccc2)nc2cc(NC(=O)C3CCCCC3)ccc21 | i | i | i | i | i | i
COc1ccc(NC(=O)Cn2cc(C(=O)c3ccco3)c3ccccc32)cc1 | i | i | i | i | i | i
CCOc1cc(/C=C2/C(=N)N3C=CSC3=NC2=O)ccc1OCCCOc1ccccc1C | i | 57.3 | i | i | i | i
C1=CC2CC1CC2CN1CCN(Cc2ccccc2)CC1 (centres undefined) | i | 61.3 | i | i | i | i
COc1ccc(CC(=O)Nc2cc(=O)n(C)c(=O)n2C)cc1 | i | i | i | i | i | i
CCO[C@@H]1OC(C(=O)N2CCOCC2)=C[C@H](c2ccc(C(F)(F)F)cc2)[C@H]1CCCO | i | i | i | i | i | i
Cc1cc(C)c(C)c(OCCCCn2cnc3ccccc3c2=O)c1 | i | i | nt | i | i | i
O=C(OCCN1C(=O)c2ccccc2C1=O)c1ccc(S(=O)(=O)N2CCCCCC2)cc1 | i | i | i | i | 68 | i
CN(C)c1ccc(N/C(N)=N/c2nc(C(F)(F)F)cc(C(F)(F)F)n2)cc1 | i | i | 61 | i | i | i
O=C1NN(c2ccc(Cl)c(Cl)c2)C(=O)/C1=C/c1cccc(OC(=O)c2cccs2)c1 | i | 90 | 96 | i | i | i
O=c1c(Cc2ccc(F)cc2)c(O)ccn1CCc1ccccn1 | i | i | i | i | i | i
COCCN1Cc2cccc(C(=O)Nc3ccc(C)cc3)c2C1=O | i | i | i | i | i | i
COc1cccc(COc2nc3c(c(=O)n(C)c(=O)n3C)n2C)c1 | i | i | i | i | 76.0 | i
Cc1cc(C(=O)N/N=C/C=C/c2ccccc2)n[nH]1 | i | i | i | nt | i | i
